Consider 15 compounds from PubChem BioAssay (NCI).

Among the test systems are T-47D breast; BT-549 breast; MDA-MB-435 melanoma; SW-620 colon; MCF7 breast; HCT-116 colon; HCC-2998 colon; KM12 colon; MDA-MB-468 breast.
What all share (test): NCI-60 one-dose screen, 48 h (100 = growth as untreated, 0 = no growth, -100 = all killed)
Settings in all cases: 10 µM

“And” between values parts separate entries of the source, which are not always exact repeats. Equal values may be shown once. Compounds without any hit were thinned out: in the full panel of roughly 83,000, 20% have a hit.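 Assay: single dose, 48 h. Readout: percent growth (0 = no net growth; negative = cell death). Active: <10.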 The source made the active and inactive calls.

Consider `C=C1CCC2C3(C)COC(c4cccc(F)c4)OC3CCC2(C)C1CC(O)C1=CCOC1=O` (stereo not given), for which the growth in the test with T-47D breast was 37.9% (inactive); in the test on BT-549 breast it was -4.37% (active); in the test on MDA-MB-435 melanoma it was 57.7% (inactive); in the test with SW-620 colon, 6.42% (active); with MCF7 breast, 14.2% (inactive); in the test on HCT-116 colon, -7.46% (active). For the same compound, the results for the growth in the test with HCC-2998 colon, in the test on KM12 colon and with MDA-MB-468 breast were 63.1% (inactive), 59.6% (inactive) and 52.1% (inactive), respectively.

Regarding `CN1CCN(c2ccc(C(=O)/C=C/c3cc(C(F)(F)F)ccc3Cl)cc2)CC1`, the growth is -37.4% (active) with T-47D breast; -72.6% (active) with BT-549 breast; -56.5% (active) in the test with MDA-MB-435 melanoma; -70.7% (active) with SW-620 colon; -85.3% (active) in the test on MCF7 breast; -61.7% (active) in the test with HCT-116 colon. Further, the growth was -98.1% (active) with HCC-2998 colon, -36.5% (active) in the test on KM12 colon and -97.6% (active) in the test with MDA-MB-468 breast.

For `CC(=O)c1cc(C(=O)N2c3ccccc3Sc3ccccc32)n2ccc(C)cc12`, the growth was 20.8% (inactive) in the test on T-47D breast; 16% (inactive) in the test with BT-549 breast; 28% (inactive) with MDA-MB-435 melanoma; 25.6% (inactive) in the test on SW-620 colon; 26.5% (inactive) in the test on MCF7 breast; 7.08% (active) in the test with HCT-116 colon. The growth was 32.7% (inactive) in the test on HCC-2998 colon, 28.3% (inactive) in the test on KM12 colon and 3.44% (active) in the test on MDA-MB-468 breast.

As for `COc1ccc(-c2nc(S(=O)(=O)c3ccc(C)cc3)c(S(C)(=O)=O)o2)cc1`, the growth in the test with T-47D breast was -75.7% (active); in the test on BT-549 breast it was -12.5% (active); with MDA-MB-435 melanoma, -97.1% (active); in the test with SW-620 colon it was -58.5% (active); in the test with MCF7 breast, -53.1% (active); in the test on HCT-116 colon, -0.211% (active). Also, the growth in the test with HCC-2998 colon was -87.6% (active); in the test on KM12 colon, -19% (active); with MDA-MB-468 breast, -92.9% (active).

Turning to `O=C(Nc1nc2ccccc2s1)c1ccc(Br)cc1`, the growth in the test with T-47D breast was 44.1% (inactive); in the test on BT-549 breast, 90.3% (inactive); in the test on MDA-MB-435 melanoma, 88.8% (inactive); with SW-620 colon, 95% (inactive); in the test on MCF7 breast, 41.6% (inactive); with HCT-116 colon, 86.2% (inactive). In addition, the growth was 78.3% (inactive) in the test on HCC-2998 colon, 72.4% (inactive) in the test on KM12 colon and 37.9% (inactive) in the test on MDA-MB-468 breast.

Take `COc1ccc(C(=O)Nc2sc3c(c2C#N)CCC(=O)C3)cc1C(F)(F)F`: the growth with T-47D breast was -51.2% (active); with BT-549 breast, -58.3% (active); with MDA-MB-435 melanoma, -21.7% (active); in the test on SW-620 colon, -30.7% (active); in the test on MCF7 breast, -10.1% (active); in the test on HCT-116 colon it was 0.735% (active). The growth was 6.84% (active) with HCC-2998 colon, 10.4% (inactive) with KM12 colon and -38.9% (active) in the test with MDA-MB-468 breast.

For the compound `Brc1ccc(N/N=C/c2c[nH]c3ccccc23)nc1`, the growth is 25.7% (inactive) in the test with T-47D breast; -2.29% (active) in the test with BT-549 breast; 30.4% (inactive) in the test on MDA-MB-435 melanoma; 20.8% (inactive) in the test with SW-620 colon; 9.88% (active) with MCF7 breast; 6.45% (active) in the test with HCT-116 colon. For the same compound, the growth with HCC-2998 colon was -1.13% (active); with KM12 colon it was 0.217% (active); in the test on MDA-MB-468 breast it was -35.5% (active).

In the case of `COc1cc(/C=N/NC(=O)c2ccc3nc(-c4ccc(Cl)cc4)[nH]c3c2)cc(OC)c1OC`, the growth in the test with T-47D breast was -58.6% (active); in the test on BT-549 breast it was -81.5% (active); with MDA-MB-435 melanoma, -67.3% (active); with SW-620 colon, -22.1% (active); in the test with MCF7 breast, -72.8% (active); in the test on HCT-116 colon it was -67.5% (active). Further, the growth with HCC-2998 colon is -39.7% (active); with KM12 colon, -33% (active); in the test on MDA-MB-468 breast, 107% (inactive) and -89.3% (active).

As for `O=C(c1ccc(O)cc1)C1[C@H](c2ccc(Br)cc2)[C@@H](c2ccccc2)NC12C(=O)Nc1ccc(Br)cc12` (stereo not given in full), the growth in the test on T-47D breast is 22.2% (inactive); in the test with BT-549 breast, 39.3% (inactive); in the test on MDA-MB-435 melanoma it was -25.1% (active); with SW-620 colon, -28% (active); in the test with MCF7 breast it was -18% (active); in the test with HCT-116 colon, 8.14% (active). The growth is -83.9% (active) in the test with HCC-2998 colon, -24.7% (active) in the test on KM12 colon and -54% (active) with MDA-MB-468 breast.

Regarding `O=c1[nH][nH]c(Nc2ccccc2)c1N=Nc1ccc(F)cc1`, the growth is 36.4% (inactive) with T-47D breast; 65.3% (inactive) with BT-549 breast; 99.4% (inactive) with MDA-MB-435 melanoma; 109% (inactive) in the test with SW-620 colon; 13.9% (inactive) with MCF7 breast; 87% (inactive) in the test on HCT-116 colon. The growth in the test on HCC-2998 colon is 92.6% (inactive); in the test with KM12 colon, 55.3% (inactive); in the test on MDA-MB-468 breast, 27.8% (inactive).

As to `O=C(NO)c1ccc(Cn2ccc3c(NCc4ccccc4)ncnc32)cc1`, the growth is -16.8% (active) in the test on T-47D breast; -22% (active) in the test with BT-549 breast; -26.5% (active) in the test on MDA-MB-435 melanoma; -64.8% (active) in the test with SW-620 colon; 9.85% (active) with MCF7 breast; -7.75% (active) with HCT-116 colon. The growth in the test on HCC-2998 colon was -3.05% (active); with KM12 colon, 11.9% (inactive); in the test on MDA-MB-468 breast, -18.6% (active).

As to `CC(=O)Nc1ccc(-c2cn(-c3cccc(C(=O)Nc4cccc(OC(F)(F)F)c4)c3)nn2)cn1`, the growth is 93.2% (inactive) in the test on T-47D breast; 96.7% (inactive) in the test with BT-549 breast; 61.4% (inactive) in the test with MDA-MB-435 melanoma; 90.1% (inactive) in the test with SW-620 colon; 70.1% (inactive) in the test on MCF7 breast; 88.6% (inactive) in the test with HCT-116 colon. In addition, the growth is 110% (inactive) in the test with HCC-2998 colon, 30.1% (inactive) with KM12 colon and 86.7% (inactive) with MDA-MB-468 breast.

As to `COc1ccc(C(=O)CSc2nnc(-c3c[nH]c4ccccc34)n2-c2ccccc2)cc1`, the growth in the test with T-47D breast is 56.7% (inactive); in the test on BT-549 breast it was 24.7% (inactive); with MDA-MB-435 melanoma it was 69.1% (inactive); with SW-620 colon, 86.3% (inactive); in the test with MCF7 breast, 45.6% (inactive); with HCT-116 colon it was 52.5% (inactive). For the same compound, the growth in the test on HCC-2998 colon is 77.8% (inactive); with KM12 colon, 88.1% (inactive); with MDA-MB-468 breast it was 59.8% (inactive).

`O=C1Nc2cc(Cl)ccc2/C1=C/c1cccc(OCc2ccc(Br)cc2F)c1`: the growth with T-47D breast is 9.72% (active); in the test with BT-549 breast, 10.5% (inactive); in the test with MDA-MB-435 melanoma it was -64.4% (active); with SW-620 colon, 19.5% (inactive); in the test with MCF7 breast, 5.38% (active); with HCT-116 colon, 1.63% (active). The growth is 26% (inactive) with HCC-2998 colon, 1.67% (active) in the test with KM12 colon and -9.05% (active) with MDA-MB-468 breast.

Consider `CN(CCO)c1oc(-c2ccccc2)nc1[P+](c1ccccc1)(c1ccccc1)c1ccccc1`, for which the growth in the test on T-47D breast was 0.664% (active); with BT-549 breast, -22.5% (active); in the test on MDA-MB-435 melanoma, 2.53% (active); with SW-620 colon it was 11.5% (inactive); in the test on MCF7 breast, 0.978% (active); with HCT-116 colon, 6.5% (active). Also, the growth in the test on HCC-2998 colon is 10.8% (inactive); in the test with KM12 colon it was -39.4% (active); with MDA-MB-468 breast it was -55.9% (active).
